The supplement of paper PMC10105736
Unmarked numbers belong to inactive results.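 How the source made its calls: active = MAPPIT score above the 99th percentile of random reference set scores in the same batch; inactive = at or below it.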

How the values were obtained:
Experiment in all cases: MAPPIT interaction score (arbitrary units); higher = stronger binary interaction signal, active = hit call of the paper
mnb = details: MAPPIT configuration: N-N; pair source set: Finley_Y2H
lwr = details: MAPPIT configuration: N-N
mira = details: MAPPIT configuration: N-C; pair source set: Lit-BM-16
nos = details: pair source set: Lit-BM-16
mei-P22 = details: MAPPIT configuration: N-N; pair source set: screen_2
mal = details: MAPPIT configuration: N-N; pair source set: Lit-BS-16
otp = details: MAPPIT configuration: N-N; pair source set: screen_2
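Further: HEK293T cells with Epo stimulation, STAT-responsive firefly luciferase reporter, fold induction versus unstimulated cells divided by the larger fold induction of two negative controls lacking either bait or prey.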

B1: CG6153 (protein)
chain: MPHGHSHDHGGCSHEASDVDHALEMGIEYSLYTKIDLDNVECLNEETDGQGKSVFKPYEKRQDLSKYVESDADEELLFNIPFTGNIKLKGIIISGANDDSHPNMVKIFKNRPRMTFDDARAKPDQEFQLTRDARGEIEYSPKVVTFSSVHHLSLYFPSNFGEDITRIYYIGLRGEFTEAHYHGVTICNYESRANAADHKEKAFDGVGRAIQ
MAPPIT interaction score (mnb): 1.74

B2: CG12259 (protein)
chain: MAHYKGAASEAGRAAQLMKKREIQQQEIEFRKKKIEEELKLDKIENKFATHYDAVEQQLKSSTIGLVTLDEMKAKQEDIVREREKKLAQKKDEKDREKQRALEAIQAEKNKQKRQIQALSFNLDDDEEEEEEDDEDHDKKQLKIKQEDQPKPKWTEIKEDILPIKKKKICKNPDVDTSFLPDREREEQENRLREQLRQEWVMQQAELKDEDISITFSYWDGSGHRRNVLMKKGNSIYQFLQKCLELLRKEFIELKTVMADQLMYVKEDLILPHHYSFYDFIVTKARGKSGPLFQFDVHDDVRMISDASVEKEESHAGKVLLRSWYERNKHIFPASRWEPYDPTKSYDKYTIKDKDKSKK
MAPPIT interaction score (lwr; pair source set: Finley_Y2H): 0.18

B3: brat (protein)
chain: MASSPTPSLDSMRGGANSIESYEHAGYLSDSPLTLSGSSPPASDSAICSDEYTGGSSVKSRSEVTVINGHHPISASVSSSSSASSSSCSSSSSSSSSSSSSSSSTSGLSGCGSTSSSVISANNVASSNGPGVIGSNLQSSNNGGNSGISSLVVGAGKGSNSSSNSSSSNTSANGSPPRCTACKSKCSDAVAKCFECQSYLCANCVTAHEFMHCFNGHNVCLIKGFEASTTGTPLSVGSPSNNPASNEFKYASSLTMMLQQQQQLDSQQQQQQQQLLPAQPMSQLSKIVLAAAAQANSQEQQREDSIYGSLHPQQQQQQQQQQQRQLFCPRHKQELLKFSCRTCCILVCKECIVLEHSTGLHELENVQSPGMTTSTGSTANESALQTLLADMRGKIGEIVGIAGNSDQNLTKVKLQYQKAHNELNETHQFFASMLDERKTELLKELETLYTAKVNSNNSWQQRSRDLIDKGLATCEAVERSPAPPSSLLTEALLLRKSLEQQLQTGIQEMQLPFEIEFMSNYQSIQAGVRNTFGYIRANSSDGGPTGMSLTSNGHGKQPPIARPTQSASNSSASSAGSGHHGHHQQSHHHGHHNHHQTAHHQQLQAQSSLHGLGLGLSGASLLDSSSSAGGAVGAFSNGGLLLGGRDRNALAVEQHFGELMPKRGGGGYTGSNGSATSAVAHYNPYEKWSNGGSDNLFSSVTSGVSGSSAVADAFASLSAVGGSVVSGAGAGGSTVSSESLLDLTNKLLSATIYPPKSQIKRQKMIYHCKFGEFGVMEGQFTEPSGVAVNAQNDIIVADTNNHRIQIFDKEGRFKFQFGECGKRDSQLLYPNRVAVVRNSGDIIVTERSPTHQIQIYNQYGQFVRKFGATILQHPRGVTVDNKGRIIVVECKVMRVIIFDQNGNVLHKFGCSKHLEFPNGVVVNDKQEIFISDNRAHCVKVFNYEGQYLRQIGGEGITNYPIGVGINSNGEILIADNHNNFNLTIFTQDGQLISALESKVKHAQCFDVALMDDGSVVLASKDYRLYIYRYVQLAPVGM
MAPPIT interaction score (mira): 1.62 | MAPPIT interaction score (nos; MAPPIT configuration: N-C): 0.0947 | MAPPIT interaction score (nos; MAPPIT configuration: N-N): 0.243

B4: mei-P22 (protein)
chain: MDRTTVVPSPASTYCSFMGGSQHSPLRRSQRLIDKENRDLQKIPPKSLSPQLFGNTEDDYSELLLQQGKVVHLKPAAKLVPVRSSDNLVHLGSRDKVVPLKTSNRIVHLKPPYKIIHLKSLDEVEKTVKKKNNIQKEVHQRNSQRRSIQCTPKKRGRKPKQPAKKLQSRISTDQLGSTPSPSKLPAKYPAHFVHQLPPAEDSSCATRRRSLSAPAMQLSDLSLTPDEIQTPERRGEIVNKSPSDLDSDVSLNFSLSDSIGEIFGTKDISSILTMQRPRQYILLEEHLPTLATMLNVDLERLRCVLDITQGLSHEQILRFPIKHEEDELEVP
MAPPIT interaction score (mei-P22): 4.86 (active)

B5: cN-IIIB (protein)
chain: MGFDEKREPTGGRLRLQDIPALTQDHCRMRDPAEVERIINEFVIGGPERMQIVSDFDYTITKQRTEDGGAVPSSFGIFNACQSLPENFKAETDKLYHKYRPIEIDPHMPIAEKVQYMIEWWTKSGELTSGFPFDQSEIDQIASKYTHALRDRTHEFFADLQRLGIPTLVFSAGLGNSVVSVLRQANVLHPNVKVVSNFLQFRDGLLDGFQQPMIHTFNKNETVLNETSEYYDLVHTRDHIIVMGDSIGDADMASGVPASSHIMKIGFLFDHVEANMKKYMDTFDIVLVDDQTMDVPRTLLSLIEKQHKLNLEAPKQSSL
MAPPIT interaction score (mal): 1.36 | MAPPIT interaction score (otp): -0.311

B6: pcs (protein)
chain: MSSAEDGELDPQIQIELENLNSATDEINKLEIELEEANSTFRILLNESTRRLKVSSKKLGNCIEKARPYYEALDKAREAQIECQKAAVKFQRANEIHAAAKETVALAEQRFMSNSHEWQFDNAWQEMLNHATQKVMDAETQKADCHAEHQRLTKLFNAAEQKLQQLEDRFRRSINKSRPYFEEKQVCQDQLQTQKNRIQELQQQVAGAKSTYSTALRNLERISEDIHRQRGDFPTPPGPREPGVGAELNSPTSSALPSLPDFQLELEKCDYPSIAGSQMSLGAKTPQAAAETEDEEDACDYDETGAGELRGVVDERDLEALRQKVKILAVRPIEGGDGQQQNDVWEHELKATVDKLDHLMMLKETAKRQQTNRLKSTEQRPDSLGAEALKRHCDVVEVKVTSCATTASLPVTPHHQLNHLAPPTPIKKLQQQLAPLPSVNVSMRELPLLARLSNELLDRSSAAFGGVRKTLRRRSLE
MAPPIT interaction score (lwr; pair source set: Curagen_low_conf): -0.177
